The text below walks through data of PubChem BioAssay.

Calls of active or inactive are those of the source.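 Rule for the calls: active = hit in primary screen, with calcium signal over 5 SD above buffer well mean in both duplicates; inactive = the rest.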

This test can be described thus: calcium flux activation in mu-opioid HEK293 cells, confirmation, counter-screen for TRPC4 activator project, cell-based, HEK293 mu-opioid receptor line (AID 449723).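 Note: counter screen cells carry the mu-opioid receptor alone and lack TRPC4.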 The conditions noted are these: Fluo-4 calcium fluorescence, at 10 µM.
`COc1cc(/C=C2\C(=N)N3N=C(S(C)(=O)=O)SC3=NC2=O)ccc1OC(=O)c1cccs1`: the result was inactive.
`c1ccc(CN2CCN(c3nc4ccccc4s3)CC2)cc1`: the outcome was inactive.
Regarding `COc1ccccc1N(C(=O)c1snc(C(N)=O)c1N)C(C(=O)NCc1ccccc1)c1ccc(O)cc1` (configuration not stated), the result was inactive.
As for `Cc1ccc(SC(CC(=O)c2ccc(C(C)(C)C)cc2)C(=O)O)cc1` (configuration not stated), the entry is “inactive”.
As for `COc1ccc(C2CC(=O)c3cnc(N4CCN(Cc5ccccc5)CC4)nc3C2)cc1` (configuration not stated), the entry is “inactive”.
Consider `CC(=O)Nc1ccc(S(=O)(=O)N2CCN(CCCOc3cc(C)ccc3C)CC2)cc1`, for which the outcome was inactive.
`COc1cc(/C=C/C(=O)OCC(=O)Nc2c(C)n(C)n(-c3ccccc3)c2=O)ccc1OCC#N`: the outcome was inactive.
The entry for `Cc1cc2oc(C(=O)N(Cc3ccco3)C3CCS(=O)(=O)C3)cc(=O)c2cc1Cl` (configuration not stated) is “inactive”; for `CCOCCCn1cnc2c(c1=O)c1nc3ccccc3nc1n2-c1ccc(C)cc1` it is “inactive”; for `O=C(c1ccccc1F)N1CCN(c2ccc([N+](=O)[O-])cc2-n2cccc2)CC1` it is “inactive”.
As for `CN(CC(=O)Nc1ccc(F)cc1)C(=O)COC(=O)c1ccccc1`, the entry is “inactive”; as for `O=C(NC1CC1)c1ccc2c(c1)N(Cc1ccc(Cl)cc1)CCS2`, “inactive”.
On to `O=C(Nc1ccc2c(c1)OCO2)c1cnn2cccnc12`, for which the outcome was inactive.
Consider `CCc1nc2ccccc2n1Cc1ccccc1F`, for which the outcome was inactive.
As for `CN(Cc1ccco1)C(=O)Cn1ncc2c([nH]c3ccccc32)c1=O`, the entry is “inactive”; as for `CN1CCN(NC(=O)Nc2cc(Cl)cc(Cl)c2)CC1`, “inactive”.
The entry for `Cc1ccc2nc(C(=O)N3CCc4c([nH]c5ccccc45)C3c3ccccn3)cn2c1` (configuration not stated) is “inactive”.
